Assay results from PubChem BioAssay AID588856 (National Center for Advancing Translational Sciences (NCATS), 2011).
Hit rate of the full screen: of about 410,000 compounds, about 3,100 (0.76%) were called active. Entries that show only a call come without a potency. Calls come from the whole dose curve; as a rule, active = well fitted cell-killing curve with a large enough effect; inactive = no such curve, though single readings can be large or run the other way. For the sample, actives were picked, then their nearest neighbours and some compounds at random.

Experiment: qHTS for Inhibitors of TGF-b: Cytotox Counterscreen
Conditions: HepG2 CAGA-GFP viability, ATP luminescence, 18 h; series mostly up to 46.1 µM
Outline: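 CellTiter-Glo luminescence gave cytotoxicity after 18 hours at 37 degrees C. The cells were HepG2 CAGA-GFP in 1% FBS DMEM, stimulated with 500 pg/mL TGF-beta after compound addition. %Activity was normalised to no-cell wells (complete cell-killing) and DMSO (no toxicity), and curves were fitted and classified.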
Potency is the fitted concentration of half-maximal effect.

Structure (SMILES)	Potency
Cn1nnnc1SCc1cc(=O)[nH]c2ccccc12	inactive
Cc1cccc(OCC(O)CN2CCN(CCN3C(=O)c4cccc5cccc(c45)C3=O)CC2)c1C (stereo not drawn)	12.6 µM (active)
CSc1nc(Nc2ccc(F)cc2)cc(-c2ccccc2)n1	inactive
Cc1ccc2oc(C(=O)Nc3ccc(S(=O)(=O)N4CCCCCC4)cc3)cc(=O)c2c1	inactive
Cc1ccc(-c2nc(S(=O)(=O)c3ccc(C)cc3)c(N3CCCCCC3)o2)cc1	inactive
O=C(CSc1nccn1Cc1ccc(F)cc1)NCc1ccccc1	inactive
CCOc1ccc(C(O)Cn2c(=N)n(CCN3CCCCC3)c3ccccc32)cc1 (stereo not drawn)	inactive
CCCCN1C(=O)c2[nH]nc(-c3ccccc3O)c2C1c1cccc(OCc2ccccc2)c1 (stereo not drawn)	14.1 µM (active)
O=C(Cn1ncn2nc(-c3cccs3)cc2c1=O)NCc1cccc(Br)c1	inactive
Cc1ccc2c(c1)N(C(=O)Nc1ccc(Br)cc1F)CCO2	inactive
CCC(C)Cn1c(O)cc2nn(-c3nc4ccccc4s3)c(=O)c-2c1C (stereo not drawn)	inactive
CN(C)c1cccc2ccccc12	inactive
CCc1nnc(NC(=O)CCN(c2ccc(C)cc2)S(=O)(=O)c2ccccc2)s1	inactive
CCc1ccc(CNC(=O)C2CCN(c3nnc(C)c4c(C)n(-c5ccc(C)cc5)nc34)CC2)cc1	inactive
CCN(CC)c1ccc(NC(=O)CN2CCN(CC(=O)Nc3ccc(Cl)cc3)CC2)cc1	inactive
Cc1ccc(C)c(N2CCN(Cc3nnc(-c4ccccc4)o3)CC2)c1	inactive
COc1cccc(CNCCc2c[nH]c3ccccc23)c1OCc1ccccc1F	17.8 µM (active)
Cc1ccc(OCC(=O)Nc2ccc(NC(=O)c3cccs3)cc2)c(C)c1	1.12 µM (active)
O=C(Nc1ccccc1C(F)(F)F)c1nc(S(=O)(=O)Cc2ccccc2F)ncc1Cl	inactive
Cc1cc[n+](C2CCCCC2)cc1	inactive
CS(=O)c1ccc(/C=C2\C=Cc3ccccc32)cc1 (stereo not drawn)	inactive

Structure (SMILES)	Potency
Cc1cccc(NC(=O)Nc2ccc3c(c2)OCO3)n1	22.4 µM (active)
CCOc1n[nH]c(-c2ccccc2)n1	inactive
Cc1ccc(C)c(N2CCN(c3ccc4cc(S(=O)(=O)N5CCC(C)CC5)ccc4n3)CC2)c1	inactive
COc1ccc(/C=C/c2ccccn2)cc1OC	inactive
Cc1ccccc1-c1nc2cc(NC(=O)c3cccc(OCCC(C)C)c3)ccc2o1	inactive
CCNC(=O)c1cnn(-c2ccccc2)c1-c1ccccc1	inactive
O=C(CSc1nc(=O)[nH]c2c1CCCC2)Nc1cc(C(F)(F)F)ccc1Cl	inactive
CCN(CC(=O)Nc1c(F)cccc1F)C(=O)c1ccc(S(=O)(=O)N2CCCCC2)cc1	inactive
CCOc1ccccc1N(CC)C(=O)Nc1cn(C)c(=O)c2ccccc12	inactive
COc1ccc(CC(N)c2csc(NC(=O)NC(c3ccccc3)c3ccccc3)n2)cc1 (stereo not drawn)	12.6 µM (active)
O=C(COc1ccccc1C(=O)Nc1ccccc1)Nc1cccc(F)c1	inactive
CN(C)c1ccc(/C=C/C=C/c2ccnc3ccccc23)cc1	inactive
CN(C)c1ccc(/C=c2\[nH]c(=O)/c(=C/c3ccc(N(C)C)cc3)[nH]c2=O)cc1	inactive
O=C(/C=C/Sc1ncn[nH]1)c1ccc(Cl)cc1	12.6 µM (active)
COc1cccc(Cn2c(SCc3ccc(C(=O)N4CCC(C)CC4)cc3)nc3ccncc32)c1	inactive
COc1cccc(CNc2nc(NCc3ccccc3OC)nc3ccsc23)c1	11.2 µM (active)
NC(N)=N/N=C/c1ccc(OCc2ccc(Cl)cc2Cl)cc1	14.1 µM (active)
CCOC(=O)c1c(C)[nH]c(CCC(=O)NCCCN2CCN(c3cc(C)ccc3C)CC2)c1C	inactive
COc1ccc(C)cc1NC(=O)CCS(=O)(=O)c1cccc2nonc12	inactive
COc1ccccc1CNC(=O)CCn1c(=O)c2ccccc2n(CC(=O)Nc2cccc(Cl)c2)c1=O	inactive
CCOCCCNC(=S)Nc1ccc2nc(N3CCN(CC)CC3)cc(C)c2c1	inactive

Structure (SMILES)	Potency
O=C(CN1CCOc2ccccc21)N1CCC(Cc2ccccc2)CC1	inactive
CCCn1nc(C(=O)NNC(=O)CCOc2ccccc2OCC)c2ccccc2c1=O	inactive
CCOc1ccc(Nc2nc3c(S(=O)(=O)c4cccc(Cl)c4)nnn3c3ccsc23)cc1	inactive
CCOC(=O)Nc1ccc2c(c1)N(C(=O)CCCl)c1ccccc1[S@]2=O	12.6 µM (active)
NC1=CC(=O)C(=O)c2cccnc21	6.31 µM (active)
O=C(NCCN1CCN(Cc2ccccc2)CC1)c1cc2c(=O)[nH]c3ccccc3c2s1	inactive
Cc1cccc(OCC(O)CN2CCN(S(=O)(=O)c3ccc(C)cc3C)CC2)c1 (stereo not drawn)	inactive
O=C(Nc1ccccc1Cl)N1CCC(CN2CCCCC2)CC1	inactive
CCCCCCCCCCOC(=O)Cn1c(COc2cccc(OC)c2)[n+](C)c2ccccc21	20 µM (active)
CN(Cc1ccccc1)c1ccc(/C=C/c2ccnc3ccccc23)cc1	inactive
Cc1ccc(N2CC(NC(=O)Cc3cccs3)CC2=O)cc1 (stereo not drawn)	inactive
Cc1cccc(-c2nc(SCc3ccc(Br)cc3)n3[nH]c(=O)cc3n2)c1	inactive
COc1cc(/C=C/C(=O)O)cc(S(=O)(=O)Nc2ccccc2SC)c1OC	inactive
CCn1cc(C(=O)NCCc2ccccc2)c(=O)c2cc(S(=O)(=O)N3CCCCCC3)ccc21	inactive
O=C(NC1(C(F)(F)F)N=C(c2ccccc2)N(C2CCCCC2)C1=O)c1ccccc1F (stereo not drawn)	inactive
CCCCn1nc(C(=O)Nc2cccc(C(=O)NC3CC3)c2)c2ccccc2c1=O	inactive
O=C(CN1c2ccccc2S(=O)(=O)c2ccccc21)Nc1cccc(C(F)(F)F)c1	inactive
CCc1nc2ccc(C(=O)N3CCN(c4cc(Cl)ccc4C)CC3)cc2nc1CC	inactive
CCCCC(CCCC)c1ccc(C=Nc2ccc(/C=C/c3ccnc4ccccc34)cc2)cc1	inactive
COc1ccccc1CNC(=O)CS(=O)(=O)c1cccc2nsnc12	inactive
COc1ccc(/C=C/c2noc(-c3ccccc3O)n2)cc1OC	inactive
